Where “and” joins values, the source holds several entries; their conditions need not be identical. Identical values can stand only once. In all, about 16,000 compounds went through this assay and about 2,600 (16%) were called active. Roughly 20% stayed inconclusive and do not appear here. The sample holds actives, similar compounds and a random draw of the others, so the mix is not that of the screen. Calls come from the whole dose curve; as a rule, active = well fitted curve in the direction sought with a large enough effect; inconclusive = small, poorly fitted or top-dose-only effect, or effect the other way; inactive = no such curve, though single readings can be large or run the other way.
% is set by controls: 0 for no effect and ±100 for the full control effect.

The target in this assay is Cytochrome P450 2D6 (Homo sapiens) (UniProt P10635). Description: Cytochrome panel assay with activity outcomes. The following applies: recombinant CYP, pro-luciferin dealkylation, luminescence, p450-cyp2d6; series mostly up to 57.1 µM.
Cytochrome P450 2D6 (Homo sapiens), sequence (P10635 whole entry, looked up): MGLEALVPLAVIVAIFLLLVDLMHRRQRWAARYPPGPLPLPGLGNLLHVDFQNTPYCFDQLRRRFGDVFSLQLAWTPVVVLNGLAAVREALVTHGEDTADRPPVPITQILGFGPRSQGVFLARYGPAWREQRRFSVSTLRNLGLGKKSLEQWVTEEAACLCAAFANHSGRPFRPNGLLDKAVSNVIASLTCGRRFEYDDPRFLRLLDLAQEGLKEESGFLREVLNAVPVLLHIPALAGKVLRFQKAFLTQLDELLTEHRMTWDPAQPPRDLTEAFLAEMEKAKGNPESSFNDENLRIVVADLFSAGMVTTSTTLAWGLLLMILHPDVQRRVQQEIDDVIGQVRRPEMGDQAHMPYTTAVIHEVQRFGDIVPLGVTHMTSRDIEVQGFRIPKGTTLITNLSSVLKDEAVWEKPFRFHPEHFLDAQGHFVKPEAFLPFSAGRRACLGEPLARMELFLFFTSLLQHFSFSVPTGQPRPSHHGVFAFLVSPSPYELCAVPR
Take `NS(=O)(=O)c1ccc(-c2ccc([As](=O)(O)O)cc2)cc1`: the activity, negative = inhibition was 16.2% [at 11.4 µM] (inactive).

In the case of `CC(=O)O[C@H]1CC[C@@]2(C)[C@@H](CC[C@H]3[C@H]2CC(=O)[C@]2(C)[C@@H]3C[C@@H](N3CC3)[C@H]2C(C)=O)C1`, the activity, negative = inhibition is -8.74% [at 11.4 µM] (inactive). By AC50 is commonly meant the concentration giving half of the maximal activity seen. Consider `O=C(O)CNC(=O)[C@@H](CS)Cc1ccccc1`, for which the AC50 entry was “inactive”. Regarding `O=C1N[C@@]2(CN3CCC2CC3)C(=O)N1CN(Cc1ccccc1)c1ccccc1`, the activity, negative = inhibition was 2.51% [at 11.4 µM] (inactive).

In the case of `CN(C)CCC(=O)[C@@]1(O)CC[C@H]2[C@H]3CC=C4C[C@@H](O)CC[C@]4(C)[C@H]3CC[C@]21C`, the activity, negative = inhibition is -9.11% [at 11.4 µM] (inactive). On to `Cc1cc(Cc2cc(C)c(N)cc2N)c(N)cc1N`, for which the activity, negative = inhibition is -18.6% [at 11.4 µM] (inactive). Consider `COc1ccc2c(c1OC)CN1CCc3cc4c(cc3[C@H]1C2)OCO4`, for which the concentration at half-maximal activity (AC50) is 0.0631 µM (active). The same measure, in the same setting: in the case of `Cc1nnc2ccc(-c3cccc(C(F)(F)F)c3)nn12` it was “inactive”. On the same count and under the same terms, in the case of `CCCCc1ccc(C(=O)O)nc1` it was “inactive”; in that of `O[C@@H]1[C@@H]2c3cc4c(cc3CN3CCC(=C[C@@H]1O)[C@H]23)OCO4`, 3.98 µM (active). The same measure, in the same setting: in the case of `CC1CN=C(Nc2cccc3ccccc23)S1` (stereo not given) it was 11.2 µM (active); in that of `NC(N)=NN=Cc1c(Cl)cccc1Cl`, 10 µM (active); in that of `CCOC(=O)c1cncn1[C@@H](C)c1ccccc1`, “inactive”.

With `CC(C)(C)c1cc(C=C(C#N)C#N)cc(C(C)(C)C)c1O`, the AC50 result was “inactive”.

For `COC(=O)C1(C)C=C2C(=C(C)C(=O)C2C)CN1` (stereo not given), the AC50 result was “inactive”. On to `Nc1ncnc2c1ncn2[C@@H]1O[C@@H](COP(=O)(O)CP(=O)(O)OP(=O)(O)O)[C@H](O)[C@@H]1O`, for which the AC50 entry was “inactive”. On the same count and under the same terms, the figure for `Oc1ccc2c3c1O[C@H]1c4oc5ccccc5c4C[C@]4(O)[C@H](C2)N(CC2CC2)CC[C@@]314` is 1.26 µM (active). The same measure, in the same setting: in the case of `NO` it was “inactive”; in that of `C/C(O)=C(/C#N)C(=O)Nc1cc(Br)ccc1Br`, “inactive”. Still for that read-out and setting: in the case of `CCC12CN3CC(CC)(CN(C1)C3c1cccnc1)C2=O` (stereo not given) it was “inactive”.

In the case of `c1cc(CCN2CCCCC2)ccn1`, the activity, negative = inhibition was -18.4% [at 11.4 µM] (inactive). In the case of `C[C@@]12CC(=O)[C@H]3[C@@H](CCC4=CC(=O)CC[C@]43C)[C@H]1CCC2=O`, the activity, negative = inhibition was 2.29% [at 25.6 µM] (inactive). Still for that read-out and setting: in the case of `CC(C)c1ccc(C(c2c(O)c3ccccc3oc2=O)c2c(O)c3ccccc3oc2=O)cc1` it was 2.43% [at 11.4 µM] (inactive). For the compound `CC1(C)[C@@H]2CC[C@]1(C)CN(CCC[N+](C)(C)C)C2`, the activity, negative = inhibition was 2.02% [at 11.4 µM] (inactive). Turning to `c1cc(N2CCCC3(CCNCC3)C2)ccn1`, the half-maximal activity concentration (AC50) is 10 µM (active). With `COC(=O)NC/C=C\c1nc(CC/C=C\C(=O)O[C@H]2C[C@H]3CC(=O)O[C@@H](/C=C\CC(C)C)C[C@@H]4CC[C@H](C)[C@H](C[C@@H](OC)C[C@H](C2)O3)O4)co1`, the activity, negative = inhibition was -6.57% [at 11.4 µM] (inactive).

Regarding `C[C@@H](N)Cn1ccc2cc(F)c(Cl)cc21`, the AC50 entry was “inactive”.

With `c1ccc2sc(C3(N4CCCCC4)CCCCC3)cc2c1`, the AC50 was 12.6 µM (active) and 3.16 µM (active). Still for that read-out and setting: in the case of `N#CC(C#N)=Cc1cc(O)c(O)c(O)c1` it was “inactive”. The same measure, in the same setting: in the case of `C[C@H]1[C@H](NC(=O)/C(=N/OC(C)(C)C(=O)O)c2csc(N)n2)C(=O)N1S(=O)(=O)O` (stereo in doubt) it was “inactive”. On to `NP(N)(=O)NC(=O)c1ccc(F)cc1`, for which the AC50 entry was “inactive”.

Consider `COC(=O)[C@H]1C(=O)c2ccccc2O[C@@](C(=O)OC)(c2ccccc2)[C@@H]1c1ccccc1`, for which the activity, negative = inhibition is 11.5% [at 11.4 µM] (inactive).

With `O=C(O)/C=C\c1ccc[c]([Sb](=[O])([OH])[OH])c1`, the activity, negative = inhibition is -6.51% [at 11.4 µM] (inactive). Same read-out and setting: in the case of `O=C(O)c1ccccc1Nc1cccc(C(F)(F)F)c1` it was -2.93% [at 25.6 µM] (inactive). Take `O=c1c(O)c(-c2cc(O)c(O)c(O)c2)oc2cc(O)cc(O)c12`: the activity, negative = inhibition is -10.3% [at 25.6 µM] (inactive). For the compound `N=C(N)c1ccc(-c2ccc(-c3ccc(C(=N)N)cc3)o2)cc1`, the activity, negative = inhibition is 11.8% [at 11.4 µM] (inactive).

As for `COC(=O)N1CCC2(CCN(CC(C)C)CC2)CC1`, the concentration at half-maximal activity (AC50) is 10 µM (active). In the case of `C[C@H](Br)C(=O)N[C@H](CO)C(=O)O`, the activity, negative = inhibition is 5.11% [at 11.4 µM] (inactive). Take `C[C@@H]1O[C@H]1P(=O)(O)O`: the AC50 entry is “inactive”. Still for that read-out and setting: in the case of `CN(C)CCN(C)CCc1ccc(Cl)c(Cl)c1` it was “inactive”. Still for that read-out and setting: in the case of `CCCN(CCC)CCc1c[nH]c2ccc(C(N)=O)cc12` it was 39.8 µM (active). On the same count and under the same terms, the entry for `Cn1c(=O)c2[nH]cnc2n(C)c1=O` is “inactive”. For `CC(C)C[C@H](NP(=O)(O)O[C@@H]1O[C@@H](C)[C@@H](O)[C@@H](O)[C@H]1O)C(=O)N[C@@H](Cc1c[nH]c2ccccc12)C(=O)O`, the AC50 result is “inactive”. On the same count and under the same terms, the figure for `COc1ccc2c3c([nH]c2c1)C(C)=NCC3` is 3.98 µM (active). For the compound `CP(=O)(O)CCCN`, the AC50 result was “inactive”. As for `c1ccc2c(c1)[I+]c1ccccc1-2`, the AC50 was 3.98 µM (active) and 794 nM (active). Turning to `NCc1cc(=O)[nH]o1`, the AC50 entry is “inactive”.

As to `Cn1cccc1CNCCc1ccccc1`, the half-maximal activity concentration (AC50) was 2.51 µM (active). As for `NCCCNCCSP(=O)(O)O`, the AC50 entry was “inactive”. As for `CCOP(=O)(OCC)C(NC(=O)C(Cl)Cl)C(Cl)(Cl)Cl` (stereo not given), the AC50 result is “inactive”.

For the compound `CC(O)(CS(=O)(=O)c1cccc(C(F)(F)F)c1)C(=O)Nc1cccc(C(F)(F)F)c1` (stereo not given), the AC50 result was “inactive”. On the same count and under the same terms, the entry for `C=CCn1c(O)c(C(C)=NCCCN2CCOCC2)c(=O)[nH]c1=O` is “inactive”; for `CCNC(=O)[C@@H]1O[C@@H](n2cnc3c(N)ncnc32)[C@H](O)[C@H]1O` it is “inactive”; for `CNC(=S)NC1CC2CCCC(C1)N2CC(C)C` (stereo not given) it is 5.01 µM (active). On the same count and under the same terms, in the case of `c1cncc(CNc2cc(-c3ccc4c(c3)OCO4)ncn2)c1` it was 20 µM (active).

The record behind these values is PubChem BioAssay AID1851 (National Center for Advancing Translational Sciences (NCATS), 2009).
